Hit rate of the full screen: of about 340,000 compounds, about 3,300 (0.97%) were called active. The sample as a whole holds a higher share of actives than the screen did. A number with no mark means an inactive call.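 Rule for the calls: active = maximum activity change below -70%; inconclusive = maximum activity change from -70% to -50%; inactive = maximum activity change above -50%.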
% is set by controls: 0 for no effect and ±100 for the full control effect.

The subject of the assay is Potassium voltage-gated channel subfamily H member 2, brain isoform KCNH2 3.1 (human). Briefly: qHTS for Inhibitors of KCHN2 3.1: Mutant qHTS. The note with it: U2OS KCNH2 3.1, thallium flux FluxOr; active compounds read low. The text has this: Many antipsychotic drugs that inhibit the neurotransmitter dopamine also bind to hERG1 channel which might help explain their antipsychotic activity but also produces cardiac side effects. The discovery of the novel KCNH2 3.1 isoform offers a potential new target for the development of antipsychotic drugs without cardiac side effects. This proposal will use a high throughput thallium flux assay developed for KCNH2 to screen compounds that modulate the activity of KCNH2 3.1. The wild type KCNH2 channel will also be screened in parallel to help define the selective modulators of this KCNH2 3.1 potassium channel. The resulting compounds will be validated in electrophysiology experiments. The availability of animal models will allow future testing in vivo for effects on memory and other aspects of animal physiology linked with psychosis. NIH Chemical Genomics Center [NCGC] NIH Molecular Libraries Probe Centers Network [MLPCN] MLPCN Grant: MH096539 Assay Submitter (PI): James Barrow, Johns Hopkins University, Lieber Institute for Brain Development
U2OS cells were resuspended in cell media containing 10% fetal calf serum (FCS) at a concentration of 2 million cells / mL. The solution was treated with the mutant (3.1) virus at 1.77 x 10^8 / mL and allowed to incubate at room temperature in the dark. After 4 hours of incubation, DMEM + 10% fetal bovine serum (FBS) was added to the cell solution. Three microliter was then dispensed into a 1536 tissue culture treated black assay plates which were incubated overnight at 37 C. Two microliter of loading buffer (HBSS + HEPES + Red40 dye quencher + FluxOr dye) was added and the assay plates were incubated for 45 min at room temperature in the dark. […] A stimulation buffer was added to the plate and the second kinetic read (2 min) was obtained. The rate constant was calculated from the kinetic reads and normalized to the positive and negative DMSO controls.
For `CC(C)c1ccc(OCC(=O)N2CCN(C)CC2)c(Br)c1`, the activity change was -93.1% (active). Then `COC(=O)CN1C(=O)C2(C(C(=O)OC)=C(N)Oc3ccccc32)C2=C1CC(C)(C)CC2=O` (stereo not given), with -17.7%. Then `CC1CC=CCC12C(=O)NC(=S)NC2=O` (stereo not given), with 10.6%; and `COc1ccc(C(=O)C2CCCN(Cc3ccc(C)s3)C2)cc1OC` (stereo not given), with -13%. Then `CC(Cc1ccccc1)NC=O` (stereo not given), with 13.6%; and `c1ccc(CCN2CCC3(CC2)OCCO3)cc1`, with -0.723%; and `N#Cc1ccc(Cn2cc(C(=O)c3ccco3)c3ccccc32)cc1`, with -80.8% (active).

With `CC(=O)NC(=O)NC(C)Cc1ccccc1` (stereo not given), the activity change was -18.9%. Then `CC(C)c1ccc(OCC(=O)N2CCCN(C)CC2)cc1`, with 10.3%. As to `CCOC(=O)C1(Cc2ccc(Cl)cc2)CCN(C(C)CCn2cccn2)CC1` (stereo not given), the activity change was -115% (active). To `Cc1ncoc1C(=O)NCC1=C(c2cccc3ccccc23)C[C@@H]2CC[C@H]1N2Cc1ccco1` belongs -7.12%; to `NC(=O)Cn1cc(C(=O)c2ccccc2F)c2ccccc21`, 3.8%. In the case of `COP(=O)(OC)C(NC(=O)c1ccc(C)cc1)C(Cl)(Cl)Cl` (stereo not given), the activity change was 10.5%. Then `CC1(C)C(c2ccccc2)=NC(c2cccnc2)=[N+]1[O-]`, with 0.45%. As to `CCOC(=O)C1(c2ccccc2)CCN(CC(O)c2ccc(NC(C)=O)cc2)CC1` (stereo not given), the activity change is -5.82%. Then `Cc1cc(C)cc(NC(=S)NC2CC3CCCC(C2)N3Cc2cccs2)c1` (stereo not given), with -73.1% (active); and `CN1CCN(C(=O)COc2ccc(C(C)(C)C)cc2Br)CC1`, with -2.07%. Then `Cn1c(O)c(C=Nc2ccc3c(c2)CCC3)c(=O)n(C)c1=O`, with -17.3%; and `CC(=CCOc1ccc2ccc(=O)oc2c1)C1=CC(=O)C(C)(C)O1`, with 4.08%. To `O=c1c2ccccc2nc(/C=C/c2ccc(F)cc2)n1-c1ccccc1O` belongs -2.48%. With `COC(=O)C1=C(c2ccc(C(C)=O)cc2)C[C@@H]2CC[C@H]1N2C(=O)NCCNC(C)=O`, the activity change was 21.5%.

Regarding `c1ccc(C2NCc3ccccc3-n3cccc32)cc1` (stereo not given), the activity change is 12.2%. To `CC(Cc1ccccc1)NCCC(c1ccccc1)c1ccccc1` (stereo not given) belongs -112% (active).

With `CC(=C1C(=O)c2ccccc2C1=O)N1CCN(CCN=Cc2c(O)n(C)c(=O)n(C)c2=O)CC1`, the activity change is 10.3%. To `COc1cc(OC)cc(C2(C#N)CCN(C)CC2)c1` belongs 5.57%. In the case of `CCN1c2nc3c(C)cccn3c(=O)c2CC2(C(=O)N(C)C(=O)N(C)C2=O)C1C` (stereo not given), the activity change is -4.08%. As to `CNC(=O)O/N=C(\N)Cc1csc2ccc(Cl)cc12`, the activity change was 4.55%. Then `OCC#CC[N+]1(CC#Cc2ccccc2)CCCC1`, with 13.7%; and `c1ccc(CCNC2CCCCCC2)cc1`, with 12.5%. Then `CCOC(=O)C1(CCc2ccccc2)CCN(Cc2ccco2)CC1`, with -96.9% (active). Consider `CSC1=NP(=S)(SC)N(C)c2nc3n(c21)CCC3` (stereo not given), for which the activity change is -5.66%. Then `CC1C2Cn3c(nc4ccccc43)C1N(C)O2` (stereo not given), with 20.5%. On to `COC(=O)C1=C(c2ccc(F)cc2OCc2ccccc2)C[C@@H]2CC[C@H]1N2C(=O)NCc1ccc(C(C)(C)C)cc1`, for which the activity change is -19.4%. Then `COC(=O)C1=C(c2ccc(F)cc2OCc2ccccc2)C[C@@H]2CC[C@H]1N2C(=O)NCc1ccc(OC)c(OC)c1`, with -73.8% (active); and `CSc1ccc(C(=O)C2CCCN(Cc3ccn[nH]3)C2)cc1` (stereo not given), with -19%; and `COc1ccc2[nH]c3c(c2c1)CCN[C@H]3C`, with 2.31%. Then `CC1=CC(=Cc2sc3ccccc3[n+]2C)C=C(C)O1`, with -4.47%. Regarding `COc1cccc(CN2CCCC(C(=O)c3ccccc3SC)C2)c1O` (stereo not given), the activity change was -72.3% (active).

Take `CN(C)c1nc(N(C)C)nc(N(C#N)CCCl)n1`: the activity change is -8.4%. Then `COC(=O)C1=C(c2ccc(F)cc2OCc2ccccc2)C[C@@H]2CC[C@H]1N2C(=O)NCc1ccc2[nH]ccc2c1`, with 1.25%.
